Measurements taken from PubChem BioAssay AID1159580 (chemical genetic matrix, 2015).
Screen size: about 5,500 compounds; about 2,000 (36%) were called active. Another 18% or so got no clear call; they are omitted. Cut-off read from the data, not from the text of the source: active = normalized growth mostly below about 0.91 (no sharp cut-off); inconclusive = no clear call, values can overlap the other calls; inactive = mostly above about 0.92. The list shows a part of the results.

Test: chemical genetic growth profiling, strain panel (AID 1159580);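 note: tested at 20 µM; growth read once vehicle control cultures reached saturation at 30 °C; 1 = growth at the plate median or of vehicle wells; lower values mean less growth of the strain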
Conditions: growth OD
[1] = S. cerevisiae deletion strains, locus YAL013W, strain DEP1, hits give low values
[2] = S. cerevisiae deletion strains, locus YBR229C, strain ROT2, hits give low values
[3] = S. cerevisiae deletion strains, locus YDL101C, strain DUN1, hits give low values
[4] = S. cerevisiae deletion strains, locus YDR150W, strain NUM1, hits give low values
[5] = S. cerevisiae deletion strains, locus YEL061C, strain CIN8, hits give low values
[6] = S. cerevisiae deletion strains, locus YGR078C, strain PAC10, hits give low values
[7] = S. cerevisiae deletion strains, locus YHR030C, strain SLT2, hits give low values
[8] = S. cerevisiae deletion strains, locus YHR087W, strain rtc3, hits give low values
[9] = S. cerevisiae deletion strains, locus YJR043C, strain POL32, hits give low values
[10] = S. cerevisiae deletion strains, locus YJR075W, strain HOC1, hits give low values
[11] = S. cerevisiae deletion strains, locus YKL190W, strain CNB1, hits give low values
[12] = S. cerevisiae deletion strains, locus YLR039C, strain RIC1, hits give low values
[13] = S. cerevisiae deletion strains, locus YLR058C, strain SHM2 (second series), hits give low values
[14] = S. cerevisiae deletion strains, locus YLR085C, strain ARP6, hits give low values
[15] = S. cerevisiae deletion strains, locus YLR262C, strain YPT6, hits give low values
[16] = S. cerevisiae deletion strains, locus YML094W, strain GIM5, hits give low values
[17] = S. cerevisiae deletion strains, locus YMR219W, strain ESC1, hits give low values
[18] = S. cerevisiae deletion strains, locus YMR263W, strain SAP30, hits give low values
[19] = S. cerevisiae deletion strains, locus YNL153C, strain GIM3, hits give low values
[20] = S. cerevisiae deletion strains, locus YNL298W, strain CLA4 (second series), hits give low values
[21] = S. cerevisiae deletion strains, locus YNL322C, strain KRE1, hits give low values
[22] = S. cerevisiae deletion strains, locus YNR030W, strain Alg12, hits give low values
[23] = S. cerevisiae deletion strains, locus YPL055C, strain LGE1, hits give low values
[24] = S. cerevisiae deletion strains, locus YPL241C, strain CIN2, hits give low values
[25] = S. cerevisiae deletion strains, locus YPR135W, strain CTF4, hits give low values

Measured: normalized growth

NNC(=O)c1cccnc1Oc1ccccc1
inactive: [1] 1.01 | [2] 0.998 | [3] 1.03 | [4] 1.04 | [5] 1.02 | [6] 1.02 | [7] 1.11 | [8] 1.02 | [9] 1.01 | [10] 1.03 | [11] 1.02 | [12] 1.12 | [13] 1 | [14] 1.12 | [15] 1.01 | [16] 1.03 | [17] 1.02 | [18] 1.02 | [19] 1.01 | [20] 1.08 | [21] 1.01 | [22] 1.03 | [23] 1.02 | [24] 1.04 | [25] 1.14

CCSc1ncccc1C(=O)N[C@@H](CCSC)C(=O)OC
inactive: [1] 0.994 | [2] 0.996 | [3] 0.98 | [4] 0.906 | [5] 1.02 | [6] 0.993 | S. cerevisiae deletion strains, locus YGR229C, strain SMI1, hits give low values 1 | [7] 0.979 | [8] 1 | [9] 0.98 | [10] 1.01 | [11] 1.01 | [12] 1 | [13] 1.01 | [14] 1.04 | [15] 1.02 | [16] 1.03 | [17] 1.01 | [18] 1.01 | S. cerevisiae deletion strains, locus YMR307W, strain GAS1, hits give low values 1.02 | [19] 0.999 | [20] 1.01 | [21] 1.01 | [22] 0.997 | S. cerevisiae deletion strains, locus YOL006C, strain TOP1, hits give low values 1 | [23] 1.09 | [24] 1.01 | [25] 0.91 | S. cerevisiae strains, strain wild type, hits give low values 1
